# Experimental data reported in PubChem BioAssay (Tox21).
# Several values for one entry are separate records, joined by “and”; a condition that tells them apart may be missing. Equal values may be shown once. Results filed as inconclusive are left out. Where a call stands in place of a potency, no number is given. Some structures have more than one record in an assay (separate samples or runs), and their calls can disagree. Activity calls are given as the source filed them. Unless noted, calls come from the whole dose curve; as a rule, active = well fitted curve in the direction sought with a large enough effect in the repeat runs; inconclusive = weak or mixed curves; inactive = no such curve, though single readings can be large; an effect the other way counts as inactive or inconclusive.
# Assays:
# [1] = qHTS assay to identify small molecule antagonists of the androgen receptor (AR) signaling pathway using the MDA cell line in the presence of 0.5 nM R1881 - cell viability counter screen (AID 1259242); note: nearly all actives have a fitted effect of over 45% in size; note: potency is the fitted concentration of half-maximal effect
# Procedure, shortened: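 MDA-kb2 cells (human breast carcinoma, stably carrying MMTV-luciferase reporter) were exposed to compounds with 0.5 nM R1881 (final) for 16 hr at 37C, 0% CO2; viability then read as live-cell protease fluorescence (CellTiter-Fluor, 30 min) in the same wells.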
# [2] = target: Estrogen receptor (Homo sapiens) (UniProt P03372); experiment: qHTS assay to identify small molecule antagonists of the estrogen receptor alpha (ER-alpha) signaling pathway using the BG1 cell line in the presence of 0.1 nM 17-beta-estradiol (AID 1259244); note: nearly all actives have a fitted effect of over 50% in size; note: potency is the fitted concentration of half-maximal effect
# Procedure, shortened: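 VM7Luc4E2 cells (endogenous full-length ER-alpha, stable 4xERE-luciferase) were grown 5 days in phenol red-free medium with charcoal-stripped FBS, then exposed 22 h at 37C to compounds plus 0.1 nM (final) 17beta-estradiol; ONE-Glo luminescence read-out.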
# [3] = qHTS assay to identify small molecule HDAC inhibitors (AID 1259364); note: top concentration of the series differs between compounds; nearly all actives have a fitted effect of over 45% in size
# Procedure, shortened: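 Wild-type HCT-116 cells were plated overnight, exposed to compounds for 2 h at 37 °C, then given HDAC-Glo class I/II luminogenic reagent for 30 min at room temperature before luminescence was read.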
# [4] = qHTS assay to identify small molecule HDAC inhibitors - cell viability counter screen (AID 1259365); note: series mostly up to about 92 µM; nearly all actives have a fitted effect of over 50% in size
# Procedure, shortened: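 Counter screen in wild-type HCT-116 cells: compounds dissolved in DMSO are pin-transferred onto overnight-plated cells and left 2hr at 37C. ATP-based CellTiter-Glo luminescence then measures viable cells.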
# [5] = qHTS assay to identify small molecule agonists of the sonic hedgehog signaling (Shh) pathway - cell viability counter screen (AID 1259366); note: nearly all actives have a fitted effect of over 50% in size; note: potency is the fitted concentration of half-maximal effect
# Procedure, shortened: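 Cells are plated at 2,000 per well and left 4hr at 37C, 5% CO2 before compound addition. After 23hr of treatment, CellTiter-Fluor reagent is added for 1hr at 37C and fluorescence is measured.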
# [6] = qHTS assay to identify small molecule antagonists of the sonic hedgehog signaling (Shh) pathway - cell viability counter screen (AID 1259367); note: nearly all actives have a fitted effect of over 55% in size; note: potency is the fitted concentration of half-maximal effect
# Procedure, shortened: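 Using CellTiter-Fluor, viability of Gli1-Luc reporter 3T3 cells is read by fluorescence in the wells used for the Shh luciferase assay. Treatment lasts 23 hr with conditioned medium, then reagent 1 hr at 37C.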
# [7] = qHTS assay to identify small molecule agonists of the sonic hedgehog signaling (Shh) pathway (AID 1259368; calls by dose curve; note: series mostly up to about 92 µM; nearly all actives have a fitted effect of over 15% in size)
# Procedure, shortened: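 NIH/3T3-derived 3T3Gli1-Luc cells carrying a stably integrated Gli1 response element–firefly luciferase reporter were plated, left 4 hr at 37 C, then given compounds in DMSO for 24 hr. Luminescence was read 30 min after adding luciferase reagent.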
# [8] = qHTS assay to identify small molecule antagonists of the sonic hedgehog signaling (Shh) pathway (AID 1259369; calls by dose curve; note: nearly all actives have a fitted effect of over 45% in size; note: potency is the fitted concentration of half-maximal effect)
# Procedure, shortened: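 NIH/3T3-derived 3T3Gli1-Luc cells with stably integrated Gli1-Luc reporter were preincubated 4hr at 37 C, then given compounds in DMSO plus Shh conditioned medium and incubated 24hr. Firefly luciferase luminescence read after 30min reagent at room temperature.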
# [9] = qHTS assay to identify small molecule agonists of the androgen receptor (AR) signaling pathway in the presence of an antagonist - cell viability counter screen (AID 1259379); note: nearly all actives have a fitted effect of over 25% in size; note: potency is the fitted concentration of half-maximal effect
# Procedure, shortened: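 MDA-kb2 human breast carcinoma cells (stable MMTV-luciferase, AR/GR responsive) were seeded 3,000 cells/well, pre-incubated 5 hr at 37C without CO2, then given 3.0uM nilutamide and compounds at 15 concentrations for 16 hr. Viability was read by CellTiter-Fluor fluorescence.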
# [10] = qHTS assay to identify small molecule antagonists of the estrogen receptor beta (ER-beta) signaling pathway - cell viability counter screen (AID 1259382); note: nearly all actives have a fitted effect of over 55% in size; note: potency is the fitted concentration of half-maximal effect
# Procedure, shortened: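 ER-beta-UAS-bla HEK293T cells (2,000/well, 2% charcoal-stripped FBS) were pre-incubated 6 hr at 37C, then given compound plus 1nM final 17-beta-estradiol for 16 hr. Viability was read in the same wells by CellTiter-Glo luminescence after 30 min at room temperature.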
# [11] = target: Estrogen receptor (Homo sapiens) (UniProt P03372); experiment: qHTS assay to identify small molecule agonists of the estrogen receptor alpha (ER-alpha) signaling pathway in the presence of an antagonist (AID 1259383; calls by dose curve; note: top concentration of the series differs between compounds; nearly all actives have a fitted effect of over 15% in size)
# Procedure, shortened: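 VM7Luc4E2 cells (endogenous full-length ER-alpha, 4×ERE-luciferase) were precultured 5 days in phenol red-free medium with 10% charcoal-stripped FBS, given 10.0nM ICI-182,780 (final), then treated with compounds at 15 concentrations for 22hr at 37C; luminescence read with ONE-Glo.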
# [12] = qHTS assay to identify small molecule agonists or antagonists of the thyroid stimulating hormone receptor (TSHR) signaling pathway - wild type cell line counter screen (AID 1259384; calls by dose curve)
# Procedure, shortened: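 Counter screen in untransfected Hek293: compounds (15-point titration, triplicate) plus phosphodiesterase inhibitor Ro20-1724 added after 18 h plating; 30 min RT. Intracellular cAMP via competitive d2/cryptate immunoassay, 1 h incubation.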
# [13] = target: Thyrotropin receptor (Homo sapiens) (UniProt P16473); experiment: qHTS assay to identify small molecule antagonists of the thyroid stimulating hormone receptor (TSHR) signaling pathway (AID 1259385; calls by dose curve; note: nearly all actives have a fitted effect of over 20% in size)
# Procedure, shortened: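 Antagonist mode: compound-treated TSHR-expressing HEK293 cells were stimulated with 1.5 ng/mL TSH (final) in presence of Ro20-1724 for 30 min at RT. HTRF cAMP detection after 1 h; each compound tested at 15 concentrations, triplicate.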
# [14] = qHTS assay to identify small molecule phospholipidosis (PLD) inducers (AID 1259344; active = well fitted curve in the direction sought with a large enough effect; an effect the other way counts as inactive or inconclusive)
# Procedure, shortened: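 Fluorescent phospholipid staining (LipidTOX Red) measured by automated microscopy in fixed HepG2 cells after 24 h treatment; nuclei counterstained with Hoechst 33342; amiodarone as reference inducer.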
# [15] = target: Androgen receptor (Homo sapiens) (UniProt P10275); experiment: qHTS assay to identify small molecule antagonists of the androgen receptor (AR) signaling pathway using the MDA cell line in the presence of 0.5 nM R1881 (AID 1259243); note: nearly all actives have a fitted effect of over 50% in size; note: potency is the fitted concentration of half-maximal effect
# Procedure, shortened: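 MDA-kb2 human breast carcinoma cells carrying an MMTV-luciferase reporter (AR- and GR-responsive) were plated, rested 5 hr at 37C, dosed with compounds, then stimulated with 0.5 nM R1881 (final) for 16 hr; luminescence was read after ONE-Glo.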
# [16] = qHTS assay to identify small molecule agonists of the estrogen receptor beta (ER-beta) signaling pathway - cell viability counter screen (AID 1259380); note: potency is the fitted concentration of half-maximal effect; nearly all actives have a fitted effect of over 30% in size
# Procedure, shortened: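 ER-beta-UAS-bla HEK293T cells in medium with 2% charcoal-stripped FBS were preincubated 6 hr at 37C, dosed with compound in DMSO for 16 hr, then after the bla read, CellTiter-Glo was added for 30 min at room temperature; luminescence recorded.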
# [17] = target: Androgen receptor (Homo sapiens) (UniProt P10275); experiment: qHTS assay to identify small molecule agonists of the androgen receptor (AR) signaling pathway in the presence of an antagonist (AID 1259381; calls by dose curve; note: nearly all actives have a fitted effect of over 15% in size)
# Procedure, shortened: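 MDA-kb2 human breast carcinoma cells carrying an MMTV-luciferase reporter (AR- and GR-responsive) were treated with compounds at 15 concentrations plus 3.0uM final nilutamide for 16hr at 37C without CO2; luminescence was read after ONE-Glo addition.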
# Chain of Thyrotropin receptor (Homo sapiens) (P16473 whole entry, looked up): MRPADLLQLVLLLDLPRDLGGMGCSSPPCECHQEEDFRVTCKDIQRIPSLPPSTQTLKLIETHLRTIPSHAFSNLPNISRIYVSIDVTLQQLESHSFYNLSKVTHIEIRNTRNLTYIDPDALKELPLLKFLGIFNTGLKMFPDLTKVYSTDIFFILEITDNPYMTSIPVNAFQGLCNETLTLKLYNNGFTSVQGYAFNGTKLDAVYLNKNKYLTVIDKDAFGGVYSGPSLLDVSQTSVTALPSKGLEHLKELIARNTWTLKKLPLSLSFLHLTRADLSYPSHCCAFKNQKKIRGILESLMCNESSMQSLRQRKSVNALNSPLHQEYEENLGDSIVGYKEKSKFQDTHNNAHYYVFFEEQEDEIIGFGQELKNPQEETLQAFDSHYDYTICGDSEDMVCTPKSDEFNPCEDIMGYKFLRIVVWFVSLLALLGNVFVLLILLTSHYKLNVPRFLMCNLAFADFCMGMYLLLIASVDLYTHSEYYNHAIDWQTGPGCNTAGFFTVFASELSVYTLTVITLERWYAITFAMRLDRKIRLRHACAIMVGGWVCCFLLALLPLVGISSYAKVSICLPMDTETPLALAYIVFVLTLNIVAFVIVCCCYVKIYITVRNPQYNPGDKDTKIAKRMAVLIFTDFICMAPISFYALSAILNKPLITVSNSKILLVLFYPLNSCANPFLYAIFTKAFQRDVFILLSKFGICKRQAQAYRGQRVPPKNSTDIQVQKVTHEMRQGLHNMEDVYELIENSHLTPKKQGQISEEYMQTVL
# Chain of Androgen receptor (Homo sapiens) (P10275 whole entry, looked up): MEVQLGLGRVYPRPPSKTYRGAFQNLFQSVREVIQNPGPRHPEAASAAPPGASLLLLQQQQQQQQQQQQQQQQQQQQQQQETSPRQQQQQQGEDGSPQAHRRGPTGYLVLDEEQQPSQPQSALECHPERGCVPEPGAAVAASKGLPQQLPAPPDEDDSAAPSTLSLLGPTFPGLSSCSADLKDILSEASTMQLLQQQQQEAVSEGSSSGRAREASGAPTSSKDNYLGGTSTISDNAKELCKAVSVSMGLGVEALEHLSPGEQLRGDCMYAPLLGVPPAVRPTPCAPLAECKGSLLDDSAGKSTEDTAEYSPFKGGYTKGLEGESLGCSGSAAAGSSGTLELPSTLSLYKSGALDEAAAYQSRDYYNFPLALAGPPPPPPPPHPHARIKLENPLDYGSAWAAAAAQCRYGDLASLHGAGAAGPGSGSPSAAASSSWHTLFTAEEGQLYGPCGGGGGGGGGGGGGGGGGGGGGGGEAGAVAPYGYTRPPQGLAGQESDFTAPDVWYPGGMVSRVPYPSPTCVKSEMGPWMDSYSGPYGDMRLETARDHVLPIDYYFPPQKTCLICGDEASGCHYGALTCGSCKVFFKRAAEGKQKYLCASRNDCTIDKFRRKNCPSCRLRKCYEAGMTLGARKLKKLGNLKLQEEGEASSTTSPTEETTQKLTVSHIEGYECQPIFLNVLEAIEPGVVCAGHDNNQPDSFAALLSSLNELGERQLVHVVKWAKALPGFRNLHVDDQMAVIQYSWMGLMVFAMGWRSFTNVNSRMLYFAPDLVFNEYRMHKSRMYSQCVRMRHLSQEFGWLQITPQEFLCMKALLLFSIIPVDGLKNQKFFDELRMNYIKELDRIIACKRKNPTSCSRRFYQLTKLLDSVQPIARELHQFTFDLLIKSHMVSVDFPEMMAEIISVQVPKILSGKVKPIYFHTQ
# Chain of Estrogen receptor (Homo sapiens) (P03372 whole entry, looked up): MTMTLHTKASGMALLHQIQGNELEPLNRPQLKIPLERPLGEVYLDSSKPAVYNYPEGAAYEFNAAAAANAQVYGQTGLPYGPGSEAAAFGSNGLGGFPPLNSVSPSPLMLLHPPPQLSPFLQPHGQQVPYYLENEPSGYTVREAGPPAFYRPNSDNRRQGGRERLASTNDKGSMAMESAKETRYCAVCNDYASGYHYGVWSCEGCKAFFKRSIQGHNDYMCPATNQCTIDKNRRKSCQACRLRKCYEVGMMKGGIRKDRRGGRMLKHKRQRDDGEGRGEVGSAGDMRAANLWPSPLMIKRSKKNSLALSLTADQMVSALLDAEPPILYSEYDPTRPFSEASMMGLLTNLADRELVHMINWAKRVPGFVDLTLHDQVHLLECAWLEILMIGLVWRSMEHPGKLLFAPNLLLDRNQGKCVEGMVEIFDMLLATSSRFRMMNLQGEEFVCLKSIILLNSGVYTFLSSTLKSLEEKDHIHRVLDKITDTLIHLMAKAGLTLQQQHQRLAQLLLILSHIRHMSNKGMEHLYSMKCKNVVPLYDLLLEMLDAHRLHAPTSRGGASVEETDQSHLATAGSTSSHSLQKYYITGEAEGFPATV
Compound,Potency [1],Potency [2],Potency [3],Potency [4],Potency [5],Potency [6],Potency [7],Potency [8],Potency [9],Potency [10],Potency [11],outcome [12],Potency [13],Potency [14],Potency [15],Potency [16],outcome [17]
O=C(O)c1cccc(C(F)(F)F)c1,inactive,inactive,inactive,inactive,inactive,inactive,inactive,inactive,inactive,inactive,inactive,inactive,inactive,,,,
CCOC(=O)Cn1cccc1-c1nc(-c2ccc(OC)cc2)c(-c2ccc(OC)cc2)s1,inactive,inactive,,inactive,inactive,inactive,inactive,inactive,inactive,inactive,inactive,,,inactive,,,
Cc1c2ccccc2c(C)c2c1ccc1ccccc12,inactive and 61.1 µM (active),inactive and 4.33 µM (active),inactive,inactive,inactive and 68.6 µM (active),inactive and 61.1 µM (active),inactive,10.9 µM (active),53.9 µM (active) and 61.1 µM (active),24.3 µM (active),,inactive,inactive,,48.1 µM (active) and 27.3 µM (active),30.3 µM (active) and 27.3 µM (active),
CC(C)=CCNc1ncnc2c1ncn2[C@@H]1O[C@H](CO)[C@@H](O)[C@H]1O,inactive,,,inactive,13.3 µM (active),,inactive,2.98 µM (active),inactive,11.9 µM (active),inactive,inactive,inactive,,inactive,13.3 µM (active),inactive
